# According to PubChem BioAssay:
# The source made the active and inactive calls. Unless noted, how the calls were made is not given here.
# Key:
# [1] = tested on: Wnt5a (protein binding on small-molecule microarray); test: Wnt5a binders on small-molecule microarray, primary screen, biophysical, 635/667 nm fluorescence (AID 1142); conditions: 635 nm fluorescence, higher = more signal;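 further: fluorescence read at 667 nm with signal to noise per printed feature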
# [2] = cell viability in Huh7 cells, primary screen, cytotoxicity control for HCV replication inhibitor project, CellTiter-Glo luminescence, basal, 48 h (AID 1143); conditions: Huh7 HCV replicon, higher = more signal, called active from +8 up or from −8 down;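 further: Huh7 hepatoma cells carrying a hepatitis C replication reporter with no stimulus; test concentration not given here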
# [3] = P. aeruginosa biofilm formation inhibitors, primary screen, PAO1 strain, BacTiter-Glo luminescence, LB-PBS (AID 1144); conditions: 12 h, higher = more signal
# [4] = CREB reporter modulators without forskolin, primary screen, cell-based, PC12, CRE-LacZ reporter, unstimulated (AID 1145); conditions: no forskolin, luminescence, 4.5 h, higher = more signal, called active from +8 up or from −8 down
# [5] = CREB reporter modulators under forskolin, primary screen, cell-based, PC12, CRE-LacZ reporter, forskolin-stimulated (AID 1146); conditions: luminescence, 4.5 h, higher = more signal, called active from +8 up or from −8 down;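 further: PC12 cells with 6xCRE LacZ reporter stimulated by forskolin 10 µM; beta-galactosidase reporter signal reflecting CREB driven transcription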
# [6] = molecular target: Streptavidin (Streptomyces avidinii) (UniProt P22629); test: streptavidin binders on small-molecule microarray, primary screen, artefact control for SMM compound annotation, biophysical, 635/667 nm fluorescence (AID 1147); conditions: streptavidin binding, higher = more signal;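 further: signal reflects streptavidin binding to arrayed compounds as a control protein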
# Streptavidin (Streptomyces avidinii), sequence (P22629 whole entry, looked up): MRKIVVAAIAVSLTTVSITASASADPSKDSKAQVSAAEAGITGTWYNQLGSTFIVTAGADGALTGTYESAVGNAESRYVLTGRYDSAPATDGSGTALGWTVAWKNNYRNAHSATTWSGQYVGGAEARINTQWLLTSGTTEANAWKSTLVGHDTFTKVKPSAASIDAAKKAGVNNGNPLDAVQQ
# [7] = small-molecule binders of probe aInhba, primary screen, biochemical, small-molecule microarray, 635/667 nm fluorescence (AID 1148); conditions: higher = more signal;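 further: score merges 667nm spot fluorescence with signal-to-noise for antibody binding to printed compounds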
# Torsin-1A (Homo sapiens) [8] = molecular target: Torsin-1A (Homo sapiens) (UniProt O14656); test: torsin A binders from cell lysate, primary screen, small-molecule microarray, wild-type, 635/667 nm (AID 1149); conditions: COS7 hTOR1A-WT lysate, 635 nm fluorescence, higher = more signal
# Torsin-1A (Homo sapiens), sequence (O14656 whole entry, looked up): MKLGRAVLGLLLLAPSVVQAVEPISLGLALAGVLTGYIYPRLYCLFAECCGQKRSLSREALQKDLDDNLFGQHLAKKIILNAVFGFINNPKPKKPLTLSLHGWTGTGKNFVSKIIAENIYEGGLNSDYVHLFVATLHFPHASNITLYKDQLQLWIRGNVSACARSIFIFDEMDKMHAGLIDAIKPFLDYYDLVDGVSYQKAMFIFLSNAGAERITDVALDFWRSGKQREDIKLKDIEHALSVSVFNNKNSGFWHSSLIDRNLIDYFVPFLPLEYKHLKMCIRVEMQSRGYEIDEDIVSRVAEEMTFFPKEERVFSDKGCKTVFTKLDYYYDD
# Torsin-1A (Homo sapiens) [9] = molecular target: Torsin-1A (Homo sapiens) (UniProt O14656); test: small-molecule binders of mutant TOR1A in lysate, primary screen, cell lysate, small-molecule microarray, COS7 lysate, 635/667 nm fluorescence (AID 1150); conditions: COS7 hTOR1A mutant lysate, 635 nm fluorescence, higher = more signal;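 further: score pools 667 nm emission and signal to noise measuring lysate protein binding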
# [10] = tested on: Sonic hedgehog protein (Shh); test: small-molecule binders of Shh protein, primary screen, biochemical, small-molecule microarray, 635/667 nm fluorescence (AID 1151); conditions: small-molecule microarray binding, 635 nm fluorescence; higher = more signal;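 further: Shh protein binding to compounds spotted on small-molecule microarray slides; score combines spot fluorescence intensity with signal-to-noise across triplicate slides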
Compound,composite z-score [1],z-score [2],z-score [3],z-score [4],z-score [5],composite z-score [6],composite z-score [7],composite z-score (Torsin-1A (Homo sapiens) [8]),composite z-score (Torsin-1A (Homo sapiens) [9]),composite z-score [10]
COCC(=C=CC[C@H](O)c1ccc(OCCO)cc1)C[C@H](O)c1cc(Cl)cc(Cl)c1O,0.635,-7.94 (inactive),-0.984 (inactive),11.1 (active),0.96 (inactive),0.169,0.0849,1.06,0.3,2.26
C=CC(=C)C1=CCO[C@@H]1[C@H]1CCCN1S(=O)(=O)c1ccccc1[N+](=O)[O-],0.224,-0.169 (inactive),-0.484 (inactive),0.124 (inactive),0.619 (inactive),0.909,-0.0221,0.343,0.136,1.84
COC(=O)c1c(CC[C@@H](CO)NC(=O)N[C@@H](Cc2ccccc2)Cn2cc(C3(O)CCCCC3)nn2)oc(C(C)=O)c1C(=O)OC,0.636,-5.52 (inactive),-1.73 (inactive),0.512 (inactive),-1.36 (inactive),1.16,-0.0178,0.69,0.405,1.7
O=C1OCC=C[C@H]2OC34C=CCN(c5ccc(Cl)cc5)C(=O)[C@H]3N(CCCCCCO)C(=O)[C@@H]4[C@@H]12 (stereo not given in full),-0.557,-0.652 (inactive),1.36 (inactive),1.41 (inactive),-0.0889 (inactive),-0.857,-0.0494,-1.39,-1.21,-0.38
CC(C)NC(=O)[C@@H]1c2ccccc2C(=O)N(Cc2ccccc2)[C@H]1c1ccc(CO)cc1,-0.0365,-0.0084 (inactive),-0.0818 (inactive),0.0279 (inactive),0.669 (inactive),-0.501,0.0345,-0.124,-0.744,0.495
CS(=O)(=O)CCOC(=O)C1=CC(CCCO)=CC(c2cccs2)N(Cc2cc3c(cc2Br)OCO3)C=C1C(=O)OCCS(C)(=O)=O (stereo not given),0.567,-1.26 (inactive),0.00546 (inactive),-0.583 (inactive),0.72 (inactive),2.16,0.086,1.3,1.16,0.759
CC(=CC1CCCCC1)[C@@H](NC(=O)c1ccc(C(F)(F)F)cc1)c1ccc(-c2ccccc2)cc1,-0.239,-0.992 (inactive),-0.019 (inactive),0.587 (inactive),0.618 (inactive),1.03,0.105,-0.514,-0.336,-0.129
COCCOC(=O)N1C(=O)[C@@]2(c3cc(C#CCC(C(=O)OC)C(=O)OC)ccc31)[C@H](C(=O)N1CCCCCCC1)[C@H]1C(=O)O[C@H](c3ccccc3)[C@H](c3ccccc3)N1[C@@H]2c1ccc(OCCO)cc1,1.42,-2.31 (inactive),-1.02 (inactive),-1.15 (inactive),-0.0519 (inactive),3.01,1.69,2.01,1.87,2.32
O=C1O[C@@H](c2ccccc2)[C@@H](c2ccccc2)N2[C@@H](c3ccc(OCCO)cc3)[C@]3(C(=O)Nc4ccc(C#CC5=CCCCC5)cc43)[C@@H](C(=O)O)[C@H]12,0.411,-2.22 (inactive),-0.761 (inactive),-0.348 (inactive),7.68 (inactive),1.22,0.0895,0.0714,0.97,0.658
CC(C)(C)N1CC=CC23O[C@@H]4/C=C\CCCOC(=O)C4[C@H]2C(=O)N(CCO)[C@@H]3C1=O (stereo not given in full),0.501,0.0369 (inactive),-0.647 (inactive),-0.492 (inactive),-0.533 (inactive),-0.801,-0.416,-0.769,-0.875,-0.131
CCCCCCc1nc(CCCc2cc3c(c(CCCCCC)n2)[Si](C(C)C)(C(C)C)OC3)cc2c1[Si](C(C)C)(C(C)C)OC2,-0.0564,-5.79 (inactive),-0.194 (inactive),1.78 (inactive),0.444 (inactive),1.91,-0.101,-0.333,0.0509,0.551
CCCCC(CC)C(O)C1C=CC2C(=O)N(c3ccccc3)C(=O)C2N1Nc1ccccc1 (stereo not given),0.0653,-2.93 (inactive),-0.569 (inactive),0.253 (inactive),0.011 (inactive),0.948,0.103,-0.311,0.178,-0.751
O=C1O[C@H](c2ccccc2)[C@H](c2ccccc2)N2[C@H]1[C@@H](C(=O)NC[C@H](O)c1ccccc1)[C@]1(C(=O)Nc3ccc(C#CCCO)cc31)[C@H]2c1ccc(O)cc1,-0.11,-4.32 (inactive),-1.16 (inactive),-0.329 (inactive),0.0393 (inactive),-1.11,0.295,-0.596,-1.36,-0.606
COC(=O)C(CC#Cc1ccc2c(c1)[C@]1(C(=O)N2)[C@H](C(=O)NC[C@H](O)c2ccccc2)[C@H]2C(=O)O[C@H](c3ccccc3)[C@H](c3ccccc3)N2[C@@H]1c1ccc(OCCO)cc1)C(=O)OC,1.08,-1.02 (inactive),-0.419 (inactive),0.0653 (inactive),-0.291 (inactive),2.55,0.859,1.69,1.09,1.6
C=CCC(OC(C)=O)[C@@H]1[C@@H](N(Cc2ccc(-c3ccccc3)cc2)C(=O)Cc2ccc(F)cc2)c2cc(OCCCO)ccc2N1C(=O)c1ccc2ccccc2n1 (stereo not given in full),-0.212,0.0753 (inactive),-0.201 (inactive),2.31 (inactive),-0.116 (inactive),0.171,0.151,0.226,0.0886,0.321
C=CCNC(=O)[C@@H]1[C@H]2C(=O)O[C@H](c3ccccc3)[C@H](c3ccccc3)N2[C@H](c2ccc(O)cc2)[C@@]12C(=O)N(C(=O)OCCOC)c1ccccc12,0.0795,-4.99 (inactive),-0.848 (inactive),1.04 (inactive),-0.0406 (inactive),1.56,-0.0375,0.677,0.76,0.951
NC(=O)NCC#Cc1ccc2c(c1)[C@]1(C(=O)N2)[C@H](C(=O)N2CCCCCCC2)[C@H]2C(=O)O[C@H](c3ccccc3)[C@H](c3ccccc3)N2[C@@H]1c1ccc(OCCO)cc1,0.683,-0.416 (inactive),-0.0789 (inactive),0.619 (inactive),0.0646 (inactive),2.11,0.563,0.92,0.304,0.679
COc1ccccc1CN1C(=O)c2ccccc2[C@@H](C(=O)NCCN2CCOCC2)[C@@H]1c1ccc(CO)cc1,0.274,-0.916 (inactive),-1.04 (inactive),0.001 (inactive),-1.09 (inactive),0.156,-0.13,0.52,0.767,0.197
COCCOC(=O)N1C(=O)[C@@]2(c3ccccc31)[C@H](c1ccc(O)cc1)N1[C@H](c3ccccc3)[C@H](c3ccccc3)OC(=O)[C@H]1[C@@H]2C(=O)N1CCc2cc(OC)c(OC)cc2C1,0.633,-3.64 (inactive),-1.29 (inactive),0.0776 (inactive),-0.654 (inactive),-0.162,0.223,0.419,0.697,2.1
CCCCC(O)C1C=CC2C(=O)N(C3CCCCC3)C(=O)C2N1Nc1ccc(OC)cc1 (stereo not given),0.177,-0.527 (inactive),-1.47 (inactive),0.276 (inactive),0.765 (inactive),1.54,0.0785,0.0983,-0.001,0.342
[N-]=[N+]=NCc1ccccc1C[C@@]1(C(=O)NCC(O)CO)N=C(c2ccc(OCCCO)cc2)O[C@@H]1c1ccccc1CN=[N+]=[N-] (stereo not given in full),0.604,-1.84 (inactive),-0.376 (inactive),-0.435 (inactive),-0.554 (inactive),1.43,0.533,0.441,1.39,-0.393
CCOC(=O)C1=C[C@@H](CC)N(S(=O)(=O)c2ccc(C)cc2)[C@H]1c1ccccc1,0.214,-3.47 (inactive),-0.0903 (inactive),0.22 (inactive),-0.55 (inactive),1.09,0.226,0.391,0.637,0.0552
O=c1cccc(CCc2ccccc2)o1,-0.187,-0.908 (inactive),0.624 (inactive),1.08 (inactive),1.03 (inactive),-0.0374,0.0357,-0.221,-0.15,0.943
N#Cc1ccc(NN2C(C(O)c3cccs3)C=CC3C(=O)N(c4ccccc4)C(=O)C32)cc1 (stereo not given),0.128,-0.0331 (inactive),-1.34 (inactive),-0.329 (inactive),-0.224 (inactive),0.943,0.109,0.733,0.812,-0.318
COC(=O)[C@@]1(Cc2ccc(F)cc2)[C@H]2c3cc(C(=O)N(C)C)n(CCc4ccccn4)c3C[C@H]2CN1C(=O)c1ccccc1,1.9,-1.86 (inactive),-0.604 (inactive),0.39 (inactive),-0.038 (inactive),-0.0936,1.14,1.23,0.948,-0.154
COc1ccc([Si](C)(C)[C@H]2[C@H](CCn3cc([C@H](O)c4ccccc4)nn3)O[C@@]3(C(=O)N(Cc4cccc(N5CCC5=O)c4)c4ccccc43)[C@@H]2C)cc1,0.42,-1.67 (inactive),0.115 (inactive),2.55 (inactive),-0.157 (inactive),0.552,-0.045,0.358,0.0772,1.9
C=CCC(OC(C)=O)[C@@H]1[C@@H](N(Cc2ccc(-c3ccccc3)cc2)C(=O)Cc2ccc(OC)cc2)c2cc(OCCCO)ccc2N1C(=O)c1ccc2ccccc2n1 (stereo not given in full),-0.167,-1.53 (inactive),0.321 (inactive),0.409 (inactive),0.677 (inactive),0.437,-0.0471,-0.0598,0.0615,-0.111
CC(=O)C1=CCC(c2ccccc2)N(S(=O)(=O)c2ccc(C)cc2)C1 (stereo not given),-0.004,-1.06 (inactive),-0.65 (inactive),-0.116 (inactive),0.151 (inactive),1.69,-0.0087,0.911,1.55,-0.194
